Hit rate of the full screen: of about 16,000 compounds, about 5,700 (36%) were called active. Inconclusive results (about 24%) are left out. The list shows a part of the results. A number with no mark means an inactive call. Calls follow the shape of the dose curve; as a rule, active = well fitted curve in the direction sought with a large enough effect; inconclusive = small, poorly fitted or top-dose-only effect, or effect the other way; inactive = no such curve, though single readings can be large or run the other way.
target: Cytochrome P450 1A2 (Homo sapiens) (UniProt P05177); experiment: Cytochrome panel assay with activity outcomes; settings: recombinant CYP, pro-luciferin dealkylation, luminescence, p450-cyp1a2; series mostly up to 57.1 µM; activity, negative = inhibition: at the top concentration
Sequence (P05177 whole entry, looked up): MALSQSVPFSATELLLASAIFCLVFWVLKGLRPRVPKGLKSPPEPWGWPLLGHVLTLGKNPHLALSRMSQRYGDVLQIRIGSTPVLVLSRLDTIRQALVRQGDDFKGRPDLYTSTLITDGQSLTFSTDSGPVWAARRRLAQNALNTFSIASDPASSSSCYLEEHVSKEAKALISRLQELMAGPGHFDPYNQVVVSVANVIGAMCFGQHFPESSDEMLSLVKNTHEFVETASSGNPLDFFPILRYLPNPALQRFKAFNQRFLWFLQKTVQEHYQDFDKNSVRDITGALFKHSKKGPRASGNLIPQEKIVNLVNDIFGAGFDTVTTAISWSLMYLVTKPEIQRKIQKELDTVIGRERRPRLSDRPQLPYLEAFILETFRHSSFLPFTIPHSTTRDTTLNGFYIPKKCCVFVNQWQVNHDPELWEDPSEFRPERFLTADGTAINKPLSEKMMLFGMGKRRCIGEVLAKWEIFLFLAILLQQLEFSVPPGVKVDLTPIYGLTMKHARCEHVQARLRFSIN
% is scaled to controls: 0 for no effect and ±100 for the full control effect.

Structure (SMILES)	activity, negative = inhibition	AC50
O=C(N/N=C/c1ccc(Cl)cc1)Nc1ccccc1		10000 nM (active)
CCC(C)c1ccc(Nc2ncccc2C#N)cc1 (stereo not drawn)		5010 nM (active)
COc1ccc(CC(=O)O/N=C(\N)Cc2ccc(OC)cc2)cc1	-29.9%	
COc1c(NC(C)=O)c2ccccc2c2ccccc12		398 nM (active)
C/C(=N\N=C(c1ccccc1)c1ccccc1)c1cccs1		1410 nM (active)
COc1cc(C)ccc1OCCOc1cc(C)ccc1Cl	-29.1%	
O=C(O)c1c(-c2c3ccc(=O)cc-3oc3cc(O)ccc23)cc2ccccc2c1-c1ccccc1	-17.6% [at 2.29 µM]	
O=C1Nc2ccccc2Nc2ncccc21		2240 nM (active)
COc1ccc(COC2OC[C@]3(C)[C@H]4C5=C(CN3C(=O)OC(C)(C)C)[C@H](C)C(CO)C(CO)C5CC[C@@H]24)cc1 (stereo partly drawn)	-11.3%	
N#CCCn1c(=O)c(-c2ccc(Cl)cc2)nc2cnc(OCc3ccccc3)nc21		2000 nM (active)
COc1ccc(NC(=O)N(C2CCCCC2)C(C)c2cccnc2)c(OC)c1 (stereo not drawn)		14100 nM (active)
O=C(O)[C@@H]1[C@@H]2C[C@H]([C@@H](Br)[C@H]2N2C(=O)CCC2=O)[C@@H]1C(=O)O	-15.8% [at 2.29 µM]	
COCCn1c(=O)cnc2cnc(Nc3ccccc3)nc21		1000 nM (active)
N/C(=N\OC(=O)Cc1ccc(-c2ccccc2)cc1)c1cccc([N+](=O)[O-])c1		14100 nM (active)
CNC[C@H](O)[C@H](O)[C@H](O)[C@H](O)CO	-4.07% [at 25.6 µM]	
Cn1c([N+](=O)[O-])cnc1COC(N)=O	-4.54% [at 25.6 µM]	
O=[N+]([O-])c1ccccc1/C=N/n1c(COc2ccccc2)n[nH]c1=S		2510 nM (active)
O=C(O)[C@@H]1CCCN1Cc1c[nH]c2ccccc12	-13.1% [at 11.4 µM]	
CCOC(=O)CNC(=O)c1cccnc1	-19.8%	
CC(C)c1cccc2nc3c(c(C(C)(C)C)c12)Cn1c-3cccc1=O		12600 nM (active)
CCc1c(C)c(C#N)c2nc3ccccc3n2c1Nc1c(C)n(C)n(-c2ccccc2)c1=O	-20.2%	
O=c1c(-c2ccc(F)cc2)nc2cnc(N3CCNCC3)nc2n1Cc1ccc(F)cc1		15800 nM (active)
CCCCCCCCCCCCCCSCC(=O)O	-17.9%	
O=S(=O)(c1ccccc1)N1CCC2(CCN(Cc3ccncc3)CC2)CC1	-9.3%	

Structure (SMILES)	activity, negative = inhibition	AC50
CC(C)(C)N1C(=O)[C@H]2[C@H]3[C@H](O)[C@H](O)C/C(=N/OC[C@@H](O)COCc4ccco4)[C@H]3CC[C@@H]2C1=O	-7.06% [at 11.4 µM]	
CCc1c(C(C)O)oc2ccc3c(C)cc(=O)oc3c12 (stereo not drawn)		282 nM (active)
CN(C)[C@H]1C(=O)C(C(=O)NCN2CCCC2)=C(O)[C@]2(O)C(=O)C3=C(O)c4c(O)cccc4[C@](C)(O)[C@H]3C[C@H]12	-17.5% [at 11.4 µM]	
CCCC(=O)Nc1nc2n(n1)C(c1ccccc1)CC(=O)N2 (stereo not drawn)	7.91%	
COc1cc(CNn2nnnc2N)ccc1OCc1c(Cl)cccc1Cl		7080 nM (active)
NCCSS(=O)(=O)CCN	-17.1% [at 2.29 µM]	
C[C@@]1(C(NC(=O)Cc2ccc(C(F)(F)F)cc2)c2ccc(-c3ccccc3)cc2)C[C@H]1C1CCCCC1 (stereo partly drawn)	11%	
Cc1cc(NC(=O)c2c([N+](=O)[O-])cnn2C)no1		inactive
COC(=O)c1ccc(-n2cncn2)c(F)c1		708 nM (active)
O=C1SC(c2ccccc2)=C/C1=C\N1CCCCC1		1000 nM (active)
COc1ccc(NC(=O)C(c2ccc(OC)cc2)N(C)C(=O)CNC(C)=O)cc1 (stereo not drawn)	-5.37%	
C[N+](C)(N)Cc1csc(-c2ccc(Cl)cc2)n1	-4.22% [at 2.29 µM]	
NC(N)=NC[C@@H]1CCCCCCN1	-17.8% [at 11.4 µM]	
COc1ccc(NC(=O)NCc2cccn2C)c(OC)c1		15800 nM (active)
OC(CNCc1ccc(F)cc1)(c1ccc(F)cc1)c1ccc(F)cc1	4.03%	
CCCNC(=O)OC[C@@H]1O[C@H](CCO/N=C2\c3cc(OC)ccc3O[C@H](c3cccc(OC)c3)[C@H]2O)C=C[C@@H]1Oc1ccc(OC)cc1	-14.6% [at 11.4 µM]	
N[C@@H](CSCc1ccccc1)C(=O)O	-9.6% [at 11.4 µM]	
CCCCCCN1C=CC(=C/C=C(\C#N)C(=O)OCC)C=C1	-22.3%	
CCC[C@H](Sc1nc(N)nc2nc[nH]c12)C(=O)O	-9.79% [at 11.4 µM]	
COc1ccc(N2CC(C(=O)OCC(=O)c3cccc(OC)c3)CC2=O)cc1 (stereo not drawn)		20000 nM (active)
Clc1ccc(COC(Cn2ccnc2)c2ccc(Cl)cc2Cl)c(Cl)c1 (stereo not drawn)		1260 nM (active)
CSc1ccc(Cl)c(C(=O)NCCOc2cc(C)ccc2C(C)C)c1		2240 nM (active)
Clc1ccc(Cl)c(SCCCN2CCNCC2)c1		501 nM (active)
Cc1cc(C)nc(NC(=O)CCCC(=O)O)c1	-5.89%	
